A short description of this experiment: Comparison of Janus kinase inhibitors to block the type I interferon pathway in human skeletal muscle cells: JAK inhibition assay. From the text: Assay Submitter: Travis B. Kinder Ph.D.
National Center for Advancing Translational Sciences (NCATS)
The family of Janus kinases (JAK1, JAK2, JAK3, TYK2) mediate signal transduction from cytokine receptors through phosphorylation and activation of intracellular signaling pathways and transcription factors. Small molecule antagonists of JAKs (jakinibs) have been developed with varying selectivity for the use in malignancies and immune regulation. […] We have assayed a library of 48 jakinibs for their ability to inhibit the JAK1/TYK2-dependent type I interferon (IFN) - major histocompatibility complex (MHC) class I pathway in human skeletal muscle cells genome-engineered to fuse a pro-luminescent HiBiT peptide to endogenous MHC class I.
The assay utilized CRISPR/Cas9 genome-engineered immortalized human myoblasts, C25cl48, where a pro-luminescent reporter HiBit was fused to the C-terminus of endogenous MHC class I allele HLA-B*08:01 (HLA-B HiBit myoblasts) (Kinder et al., 2020). […] After 24 hrs of treatment, cells were assayed by Nano-Glo HiBiT Lytic Detection System (Promega) and luminescence measured by a ViewLux 1430 Ultra HTS (Perkin Elmer). […]
7; Detector; 5 sec; Measure luminescence with ViewLux 1430 Ultra HTS (Perkin Elmer). […]

Our source for the Potency values is PubChem BioAssay AID1645849 (National Center for Advancing Translational Sciences (NCATS), 2021).

Inconclusive results are not listed. Entries that show only a call come without a potency. Active and inactive are the calls of the source. The call rests on the fitted dose curve; in most records, active means well fitted inhibition curve with a large enough effect in the repeat runs; inconclusive means weak or mixed curves; inactive means no such curve, though single readings can be large or run the other way.

Regarding `CC1CCCCCC(=O)c2c(O)cc(O)cc2CC(=O)O1` (configuration not stated), the Potency result is “inactive”.

On to `CC(C)(O)/C=C\C(=O)[C@](C)(O)[C@H]1[C@H](O)C[C@]2(C)[C@@H]3CC=C4[C@@H](C=C(O)C(=O)C4(C)C)[C@]3(C)C(=O)C[C@@]12C`, for which the Potency is 5.65 µM (active).
